Laboratory results from PubChem BioAssay (Tox21).
Several values for one entry are separate records, joined by “and”; a condition that tells them apart may be missing. Equal entries are not always repeated. Inconclusive results are not listed. Activity calls are given as the source filed them. Unless noted, the call rests on the fitted dose curve; in most records, active means well fitted curve in the direction sought with a large enough effect in the repeat runs; inconclusive means weak or mixed curves; inactive means no such curve, though single readings can be large; an effect the other way counts as inactive or inconclusive.

Assays:
[1] = qHTS assay to identify aromatase inhibitors - cell viability counter screen (AID 743084);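 further: cells stimulated with testosterone during compound exposure; nearly all actives have a fitted effect of over 55% in size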; further: potency means the concentration at half of the fitted maximal effect
[2] = biological target: Aryl hydrocarbon receptor (Homo sapiens) (UniProt P35869); assay: qHTS assay to identify small molecule that activate the aryl hydrocarbon receptor (AhR) signaling pathway (AID 743085);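 further: HG2L7.5c1 human HepG2 liver cells with stably integrated DRE-driven firefly reporter; series mostly up to about 70 µM; nearly all actives have a fitted effect of over 15% in size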
Aryl hydrocarbon receptor (Homo sapiens), sequence (P35869 whole entry, looked up): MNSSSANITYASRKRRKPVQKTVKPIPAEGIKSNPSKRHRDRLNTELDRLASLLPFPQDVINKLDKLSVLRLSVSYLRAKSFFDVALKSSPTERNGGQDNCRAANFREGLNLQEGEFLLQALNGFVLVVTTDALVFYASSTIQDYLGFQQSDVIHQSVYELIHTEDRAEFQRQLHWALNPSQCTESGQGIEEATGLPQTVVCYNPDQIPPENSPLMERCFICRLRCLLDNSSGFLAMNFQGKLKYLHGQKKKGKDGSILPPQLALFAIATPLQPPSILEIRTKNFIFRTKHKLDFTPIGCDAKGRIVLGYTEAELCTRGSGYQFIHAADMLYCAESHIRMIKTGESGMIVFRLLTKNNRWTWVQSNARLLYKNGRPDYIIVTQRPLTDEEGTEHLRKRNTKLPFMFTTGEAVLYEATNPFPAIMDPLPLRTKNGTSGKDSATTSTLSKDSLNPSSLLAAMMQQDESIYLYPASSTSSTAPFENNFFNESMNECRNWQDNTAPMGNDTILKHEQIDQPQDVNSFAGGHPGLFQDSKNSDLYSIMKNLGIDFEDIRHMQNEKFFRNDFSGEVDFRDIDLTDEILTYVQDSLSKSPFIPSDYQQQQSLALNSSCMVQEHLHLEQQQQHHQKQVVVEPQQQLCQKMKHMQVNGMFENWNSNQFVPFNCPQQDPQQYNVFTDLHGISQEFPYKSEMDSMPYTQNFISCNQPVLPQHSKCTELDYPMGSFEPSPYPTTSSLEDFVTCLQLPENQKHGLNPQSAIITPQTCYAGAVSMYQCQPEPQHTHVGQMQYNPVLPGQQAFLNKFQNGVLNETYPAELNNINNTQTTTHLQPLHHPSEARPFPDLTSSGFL
Procedure, shortened: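 A multiplexed format paired cell viability (CellTiter-Fluor fluorescence) with AhR-dependent luciferase output (ONE-Glo luminescence) in the same wells of HepG2 DRE-luc cells after 24 h compound exposure at 37C.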

[3] = qHTS assay to identify small molecule that activate the aryl hydrocarbon receptor (AhR) signaling pathway - cell viability counter screen (AID 743086);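 further: HepG2 liver cells carrying the AhR DRE luciferase reporter; series mostly up to about 70 µM; nearly all actives have a fitted effect of over 45% in size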
Procedure, shortened: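 HepG2-AhR-luc (HG2L7.5c1) cells, 4000/well, treated 24 h at 37 C with compound; viability measured as CellTiter-Fluor fluorescence after 30 min in the same wells as the luciferase read.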

[4] = biological target: Peroxisome proliferator-activated receptor gamma (Homo sapiens) (UniProt P37231); assay: qHTS assay to identify small molecule agonists of the peroxisome proliferator-activated receptor gamma (PPARg) signaling pathway (AID 743094; active means well fitted activation curve with a large enough effect in the signal ratio in the repeat runs, not every such curve was filed as active; the % refers to the signal ratio)
Peroxisome proliferator-activated receptor gamma (Homo sapiens), sequence (P37231 whole entry, looked up): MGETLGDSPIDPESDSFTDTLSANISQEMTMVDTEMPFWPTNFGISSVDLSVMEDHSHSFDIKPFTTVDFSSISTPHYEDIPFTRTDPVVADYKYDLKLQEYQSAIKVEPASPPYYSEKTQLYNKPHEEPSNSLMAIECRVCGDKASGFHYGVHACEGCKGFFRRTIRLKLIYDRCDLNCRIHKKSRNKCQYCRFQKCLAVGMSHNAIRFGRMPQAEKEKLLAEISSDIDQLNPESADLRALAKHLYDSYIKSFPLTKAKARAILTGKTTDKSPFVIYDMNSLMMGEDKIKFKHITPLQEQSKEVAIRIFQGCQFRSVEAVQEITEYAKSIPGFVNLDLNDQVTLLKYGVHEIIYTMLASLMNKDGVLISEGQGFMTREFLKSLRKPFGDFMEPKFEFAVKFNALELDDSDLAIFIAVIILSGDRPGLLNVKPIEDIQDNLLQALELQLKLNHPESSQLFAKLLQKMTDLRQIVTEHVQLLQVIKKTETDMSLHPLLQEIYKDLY
Procedure, shortened: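 Compounds dissolved in DMSO were added to PPARg UAS-bla HEK293H cells for 17 h at 37C, and reporter expression was quantified by fluorescence intensity after 1 h with LiveBLAzer B/G FRET substrate.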

[5] = qHTS assay for small molecule agonists of the antioxidant response element (ARE) signaling pathway - cell viability counter screen (AID 743203; calls by dose curve; further: nearly all actives have a fitted effect of over 55% in size; further: potency means the concentration at half of the fitted maximal effect)
Procedure, shortened: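 Following 16 hrs of compound treatment at 37C, HepG2 cells with an ARE-controlled beta-lactamase gene were lysed with CellTiter-Glo. Luminescence was read after 30 min at room temperature.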

[6] = qHTS assay for small molecule activators of the heat shock response signaling pathway - cell viability counter screen (AID 743209); further: nearly all actives have a fitted effect of over 50% in size
Procedure, shortened: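 Readout: CellTiter-Glo luminescence, 30 min at room temperature. System: HSE-bla HeLa cells, 1500/well, plated overnight. Treatment: compounds in DMSO, 5 h at 37 C.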

[7] = qHTS assay to identify small molecule agonists of the peroxisome proliferator-activated receptor delta (PPARd) signaling pathway - cell viability counter screen (AID 743211); further: nearly all actives have a fitted effect of over 55% in size
Procedure, shortened: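 Tox21 library compounds, delivered in DMSO, were incubated 17 h with PPARd-bla HEK293H cells; cytotoxicity was taken from CellTiter-Glo luminescence read 30 min after reagent addition.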

[8] = biological target: Peroxisome proliferator-activated receptor delta (Homo sapiens) (UniProt Q03181); assay: qHTS assay to identify small molecule agonists of the peroxisome proliferator-activated receptor delta (PPARd) signaling pathway (AID 743212; calls by dose curve)
Peroxisome proliferator-activated receptor delta (Homo sapiens), sequence (Q03181 whole entry, looked up): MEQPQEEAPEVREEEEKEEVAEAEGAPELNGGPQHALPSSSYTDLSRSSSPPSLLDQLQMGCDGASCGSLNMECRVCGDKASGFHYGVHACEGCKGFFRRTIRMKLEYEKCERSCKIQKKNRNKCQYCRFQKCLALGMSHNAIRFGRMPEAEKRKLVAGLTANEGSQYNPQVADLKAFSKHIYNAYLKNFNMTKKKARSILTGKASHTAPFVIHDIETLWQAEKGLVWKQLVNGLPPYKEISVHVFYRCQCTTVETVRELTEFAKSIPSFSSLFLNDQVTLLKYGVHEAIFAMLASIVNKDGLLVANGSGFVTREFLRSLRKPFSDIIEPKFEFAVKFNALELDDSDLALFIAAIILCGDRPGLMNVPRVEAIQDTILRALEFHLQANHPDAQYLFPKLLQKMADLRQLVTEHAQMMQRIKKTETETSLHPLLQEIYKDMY
Procedure, shortened: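 Quantitative high-throughput agonist screen in a HEK293H beta-lactamase reporter line under UAS control. Compounds in DMSO, at 37 C. Fluorescence read after 2 h with FRET substrate at room temperature.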

[9] = qHTS assay to identify small molecule antagonists of the peroxisome proliferator-activated receptor delta (PPARd) signaling pathway - cell viability counter screen (AID 743213); further: nearly all actives have a fitted effect of over 50% in size
Procedure, shortened: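 In this counter screen, HEK293H cells carrying a UAS-beta-lactamase reporter are co-treated with test compounds and 300 nM L165041 (final) for 17 h at 37 C; cell viability is quantified by CellTiter-Glo luminescence.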

[10] = qHTS assay to identify small molecule antagonists of the farnesoid-X-receptor (FXR) signaling pathway - cell viability counter screen (AID 743221; active means well fitted cell-killing curve with a large enough effect in the repeat runs, not every such curve was filed as active; further: nearly all actives have a fitted effect of over 50% in size)
Procedure, shortened: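 Cytotoxicity is taken from ATP luminescence (CellTiter-Glo, 30 min, room temperature) in FXR-bla HEK 293T cells previously incubated 16 h at 37 C with compound and chenodeoxycholic acid at 50 uM final.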

[11] = biological target: Vitamin D3 receptor (Homo sapiens) (UniProt P11473); assay: qHTS assay to identify small molecule antagonists of the vitamin D receptor (VDR) signaling pathway (AID 743223; active means well fitted inhibition curve with a large enough effect in the signal ratio in the repeat runs, not every such curve was filed as active; the % refers to the signal ratio)
Vitamin D3 receptor (Homo sapiens), sequence (P11473 whole entry, looked up): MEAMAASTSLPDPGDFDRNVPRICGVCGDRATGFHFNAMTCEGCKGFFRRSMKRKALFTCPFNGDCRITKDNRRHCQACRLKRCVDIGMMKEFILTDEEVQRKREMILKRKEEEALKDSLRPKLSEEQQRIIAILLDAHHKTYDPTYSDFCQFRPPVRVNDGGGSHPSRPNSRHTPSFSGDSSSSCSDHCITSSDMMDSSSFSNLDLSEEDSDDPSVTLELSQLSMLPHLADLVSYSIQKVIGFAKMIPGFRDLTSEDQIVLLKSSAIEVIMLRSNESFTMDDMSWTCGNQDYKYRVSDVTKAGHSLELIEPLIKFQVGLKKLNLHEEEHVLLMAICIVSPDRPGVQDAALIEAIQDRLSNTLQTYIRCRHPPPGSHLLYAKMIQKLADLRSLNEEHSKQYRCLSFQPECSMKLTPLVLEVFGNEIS
Procedure, shortened: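 Quantitative HTS in VDR-bla reporter cells stimulated with 1alpha,25-dihydroxyvitamin D3, 3 nM final. Compound exposure 16 h, 37C, 5% CO2. Read-out: beta-lactamase FRET substrate fluorescence, 2 h RT.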

[12] = qHTS assay for small molecule activators of the heat shock response signaling pathway (AID 743210; active means well fitted activation curve with a large enough effect in the signal ratio in the repeat runs, with a control signal flat, not every such curve was filed as active; the % refers to the signal ratio;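 further: HeLa cells with beta-lactamase reporter driven by heat shock elements; series mostly up to about 63 µM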)
Procedure, shortened: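 Quantitative high-throughput format using an engineered HeLa line in which heat shock response elements drive beta-lactamase; after 5 h with compound, cells received a B/G FRET substrate and fluorescence was read.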

[13] = biological target: Peroxisome proliferator-activated receptor delta (Homo sapiens) (UniProt Q03181); assay: qHTS assay to identify small molecule antagonists of the peroxisome proliferator-activated receptor delta (PPARd) signaling pathway (AID 743215; active means well fitted inhibition curve with a large enough effect in the signal ratio in the repeat runs, not every such curve was filed as active; the % refers to the signal ratio;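 further: cells stimulated with agonist L165041 at 300 nM final during compound exposure; series mostly up to about 62 µM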)
Procedure, shortened: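 HEK293H UAS-bla, PPARd; agonist L165041 300 nM final with cpd in DMSO; 37 C 17 h; FRET substrate, RT 2 h; fluorescence intensity.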

[14] = biological target: Bile acid receptor (Homo sapiens) (UniProt Q96RI1); assay: qHTS assay to identify small molecule antagonists of the farnesoid-X-receptor (FXR) signaling pathway (AID 743217; active means well fitted inhibition curve with a large enough effect in the signal ratio in the repeat runs, not every such curve was filed as active; the % refers to the signal ratio)
Bile acid receptor (Homo sapiens), sequence (Q96RI1 whole entry, looked up): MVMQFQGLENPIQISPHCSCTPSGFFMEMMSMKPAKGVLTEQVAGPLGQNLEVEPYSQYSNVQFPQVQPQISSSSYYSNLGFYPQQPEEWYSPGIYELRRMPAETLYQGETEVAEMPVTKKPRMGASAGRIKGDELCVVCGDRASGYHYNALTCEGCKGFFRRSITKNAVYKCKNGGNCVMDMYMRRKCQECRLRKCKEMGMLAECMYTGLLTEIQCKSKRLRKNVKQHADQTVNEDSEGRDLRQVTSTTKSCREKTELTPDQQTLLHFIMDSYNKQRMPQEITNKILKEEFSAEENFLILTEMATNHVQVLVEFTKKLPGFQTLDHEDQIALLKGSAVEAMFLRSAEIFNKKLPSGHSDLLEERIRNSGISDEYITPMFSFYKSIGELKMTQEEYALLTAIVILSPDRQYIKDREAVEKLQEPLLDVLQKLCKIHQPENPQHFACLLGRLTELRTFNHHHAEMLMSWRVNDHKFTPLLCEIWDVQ
Procedure, shortened: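 GeneBLAzer FXR-UAS-bla HEK 293T, CDCA-stimulated (50 uM final). Compound treatment 16 h, 37 °C. Detection: beta-lactamase cleavage of B/G FRET substrate, fluorescence.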

[15] = qHTS assay to identify small molecule agonists of the farnesoid-X-receptor (FXR) signaling pathway - cell viability counter screen (AID 743218); further: nearly all actives have a fitted effect of over 45% in size
Procedure, shortened: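 Parallel cytotoxicity test: compound-treated (16 h, 37 C) HEK 293T FXR-bla reporter cells were lysed with CellTiter-Glo and luminescence recorded.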

[16] = biological target: Bile acid receptor (Homo sapiens) (UniProt Q96RI1); assay: qHTS assay to identify small molecule agonists of the farnesoid-X-receptor (FXR) signaling pathway (AID 743220; active means well fitted activation curve with a large enough effect in the signal ratio in the repeat runs, not every such curve was filed as active; the % refers to the signal ratio)
Procedure, shortened: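 Beta-lactamase reporter under UAS control in GeneBLAzer FXR HEK 293T cells (5000/well) measured with LiveBLAzer FRET substrate after 2 h at room temperature. Compound exposure lasted 16 h at 37C.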

[17] = biological target: Vitamin D3 receptor (Homo sapiens) (UniProt P11473); assay: qHTS assay to identify small molecule agonists of the vitamin D receptor (VDR) signaling pathway (AID 743222; calls by dose curve)
Procedure, shortened: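 In VDR-bla cells, compound-induced beta-lactamase expression is quantified by FRET substrate fluorescence. Treatment lasts 16 h at 37C; substrate develops 2 h at room temperature.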

[18] = biological target: Peroxisome proliferator-activated receptor gamma (Homo sapiens) (UniProt P37231); assay: qHTS assay to identify small molecule antagonists of the peroxisome proliferator-activated receptor gamma (PPARg) signaling pathway (AID 743191; calls by dose curve; further: nearly all actives have a fitted effect of over 30% in size; further: potency means the concentration at half of the fitted maximal effect)
Procedure, shortened: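 GeneBLAzer PPARg UAS-bla HEK293H cells, 5 h post-plating, exposed to compounds 17 h at 37C. LiveBLAzer B/G FRET substrate added for 1 h at room temperature; beta-lactamase reporter read by fluorescence intensity.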

[19] = qHTS assay to identify small molecule antagonists of the peroxisome proliferator-activated receptor gamma (PPARg) signaling pathway - cell viability counter screen (AID 743194); conditions: Potency: co-treated with 50 nM rosiglitazone; further: nearly all actives have a fitted effect of over 55% in size
Procedure, shortened: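 Cytotoxicity counter screen in PPARg-bla HEK293H cells, same wells as reporter assay. Compounds plus 50 nM rosiglitazone (final) for 17 h at 37 C, then viability read by CellTiter-Glo luminescence.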

[20] = qHTS assay for small molecule agonists of the antioxidant response element (ARE) signaling pathway (AID 743202; active means well fitted activation curve with a large enough effect in the signal ratio in the repeat runs, not every such curve was filed as active; the % refers to the signal ratio; further: potency means the concentration at half of the fitted maximal effect)
Procedure, shortened: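 Agonist mode reporter screen: HepG2 cells with ARE-controlled beta-lactamase are incubated with test compounds for 16 h at 37 C, and beta-lactamase activity is measured as fluorescence of cleaved B/G FRET substrate.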
On the % scale 0 is the no-effect control and ±100 the full control effect.

CCCCCCCCCCCCN=C(N)N
inactive: activity change, negative = cytotoxicity [1] -14.3% [at 3.79 µM] | activation [2] -0.0242% [at 3.79 µM] | viability change, negative = cytotoxic [3] -4.27% [at 3.79 µM] | activation [4] 0.522% [at 3.17 µM] | viability change, negative = cytotoxic [5] -8.9% [at 3.74 µM] | activity change, negative = cytotoxicity [6] -18.4% [at 2.7 µM] | activity change, negative = cytotoxicity [7] -26.8% [at 2.7 µM] | activation [8] 6.16% [at 2.7 µM] | viability change, negative = cytotoxic [9] -15.8% [at 2.83 µM] | activity change, negative = cytotoxicity [10] -27.4% [at 2.69 µM] | activity change, negative = inhibition [11] 3.88% [at 3.11 µM]

CCCCCCCCCCCCN(C)C
inactive: Potency [1] | Potency [2] | Potency [3] | Potency [4] | Potency [5] | Potency [6] | Potency [12] | Potency [7] | outcome [8] | Potency [9] | Potency [13] | Potency [14] | Potency [15] | outcome [16] | Potency [10] | outcome [17] | Potency [11]

O=C([O-])c1ccccn1.O=C([O-])c1ccccn1.O=C([O-])c1ccccn1.[Cr+3]
inactive: Potency [1] | Potency [3] | Potency [4] | Potency [18] | Potency [19] | Potency [20] | Potency [5] | Potency [6] | Potency [12] | Potency [7] | Potency [9] | Potency [15] | Potency [10]

C#C[C@]1(O)CC[C@H]2[C@@H]3CCC4=CC(=O)CCC4=C3C=C[C@@]21CC
inactive: Potency [1] | Potency [2] | Potency [3] | Potency [19] | Potency [5] | Potency [6] | Potency [7] | Potency [9]

O=C(NC(=O)c1cc(F)c(F)cc1Cl)Nc1cc(F)ccc1N1CCC(C(=O)O)CC1
inactive: Potency [1] | Potency [2] | Potency [3] | Potency [20] | Potency [5] | Potency [6] | Potency [12] | outcome [8] | Potency [9] | Potency [13] | Potency [15] | Potency [10] | outcome [17] | Potency [11]
active: Potency [18] 1.9 µM

O=C(O)C(F)(F)C(F)(F)C(F)(F)C(F)(F)C(F)(F)C(F)(F)C(F)(F)C(F)(F)F
active: Potency [20] 6.86 µM | Potency [5] 61.1 µM
inactive: Potency [1] | Potency [2] | Potency [3] | Potency [19] | Potency [6] | Potency [7] | Potency [9] | Potency [14] | outcome [16] | Potency [10] | Potency [11]

O=C(Cc1ccccc1)c1ccccc1
inactive: Potency [1] | Potency [2] | Potency [3] | Potency [19] | Potency [20] | Potency [5] | Potency [6] | Potency [12] | Potency [7] | Potency [9] | Potency [14] | Potency [15] | outcome [16] | Potency [10] | outcome [17] | Potency [11]

CCCCNC(=O)OCC#CI
active: Potency [1] 6.08 µM and 17.2 µM | Potency [5] 21.7 µM
inactive: Potency [2] | Potency [3] | Potency [6] | Potency [14] | outcome [16] | Potency [10]

CC(C)CCCCCCCOC(=O)c1ccccc1C(=O)OCCCCCCCC(C)C
inactive: Potency [1] | Potency [2] | Potency [3] | Potency [4] | Potency [5] | Potency [6] | Potency [7] | Potency [9] | Potency [14] | Potency [15] | outcome [16] | Potency [10] | outcome [17] | Potency [11]
